Measurements as given in PMC11006913.
Numbering of substitutions follows the chain as printed.

Experiments:
Assay in all cases: PBM; 200 nM protein, PBS
Conditions in all cases: dsDNA, one strand shown
[1] = target: T1, SIX6 (Homo sapiens, UniProt O95475 114-200, L167I)
T1 sequence: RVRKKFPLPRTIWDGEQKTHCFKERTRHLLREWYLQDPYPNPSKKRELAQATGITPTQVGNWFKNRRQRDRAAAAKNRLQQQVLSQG

[2] = target: T2, SIX6 (Homo sapiens, UniProt O95475 114-200, L143V)
T2 sequence: T1 sequence with L30V, I54L

[3] = target: T3, SIX6 (Homo sapiens, UniProt O95475 114-200, H141N)
T3 sequence: T1 sequence with H28N, I54L

[4] = target: T4, SIX6 (Homo sapiens, UniProt O95475 114-200, T165P)
T4 sequence: T1 sequence with T52P, I54L

[5] = target: T5, SIX6 (Homo sapiens, UniProt O95475 114-200, L167M)
T5 sequence: T1 sequence with I54M

[6] = target: T6, SIX6 (Homo sapiens, UniProt O95475 114-200, L143M)
T6 sequence: T1 sequence with L30M, I54L

[7] = target: T7, SIX6 (Homo sapiens, UniProt O95475 114-200, L143I)
T7 sequence: T1 sequence with L30I, I54L

[8] = target: T8, SIX6 (Homo sapiens, UniProt O95475 114-200, T165G)
T8 sequence: T1 sequence with T52G, I54L

[9] = target: T9, SIX6 (Homo sapiens, UniProt O95475 114-200, T139Q)
T9 sequence: T1 sequence with T26Q, I54L

[10] = target: T10, SIX6 (Homo sapiens, UniProt O95475 114-200, T165A)
T10 sequence: T1 sequence with T52A, I54L

[11] = target: T11, SIX6 (Homo sapiens, UniProt O95475 114-200, L167V)
T11 sequence: T1 sequence with I54V

[12] = target: T12, SIX6 (Homo sapiens, UniProt O95475 114-200)
T12 sequence: T1 sequence with I54L

[13] = target: T13, SIX6 (Homo sapiens, UniProt O95475 114-200, T165I)
T13 sequence: T1 sequence with T52I, I54L

[14] = target: HOXC9 (Homo sapiens, UniProt P31274 178-260, R222W)
Sequence of HOXC9 (P31274 178-260 R222W): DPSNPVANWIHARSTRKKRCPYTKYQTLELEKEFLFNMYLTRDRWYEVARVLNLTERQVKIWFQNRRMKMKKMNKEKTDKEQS

[15] = target: ALX3 (Homo sapiens, UniProt O95076 139-225, N203Q)
Sequence of ALX3 (Homo sapiens, UniProt O95076 139-225, N203Q) (O95076 139-225 N203Q): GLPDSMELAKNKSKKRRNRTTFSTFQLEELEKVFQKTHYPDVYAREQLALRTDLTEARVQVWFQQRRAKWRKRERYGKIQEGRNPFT

[16] = target: ALX3 (Homo sapiens, UniProt O95076 139-225, N203S)
Sequence of ALX3 (Homo sapiens, UniProt O95076 139-225, N203S) (O95076 139-225 N203S): as the sequence (O95076 139-225 N203Q) above, with Q65S counted along it

Sequence	binding signal [1]	binding signal [2]	binding signal [3]	binding signal [4]	binding signal [5]	binding signal [6]	binding signal [7]	binding signal [8]	binding signal [9]	binding signal [10]	binding signal [11]	binding signal [12]	binding signal [13]	binding signal [14]	binding signal [15]	binding signal [16]
ACGCCGGG	9.17 upbm affinity estimate (log intensity, higher = more binding, comparable within an allelic series)	8.97 upbm affinity estimate (log intensity, higher = more binding, comparable within an allelic series)	9.1 upbm affinity estimate (log intensity, higher = more binding, comparable within an allelic series)	8.92 upbm affinity estimate (log intensity, higher = more binding, comparable within an allelic series)	9.17 upbm affinity estimate (log intensity, higher = more binding, comparable within an allelic series)	9.18 upbm affinity estimate (log intensity, higher = more binding, comparable within an allelic series)	9.05 upbm affinity estimate (log intensity, higher = more binding, comparable within an allelic series)	9.16 upbm affinity estimate (log intensity, higher = more binding, comparable within an allelic series)	9.21 upbm affinity estimate (log intensity, higher = more binding, comparable within an allelic series)	9.2 upbm affinity estimate (log intensity, higher = more binding, comparable within an allelic series)	9 upbm affinity estimate (log intensity, higher = more binding, comparable within an allelic series)	9.15 upbm affinity estimate (log intensity, higher = more binding, comparable within an allelic series)	9.16 upbm affinity estimate (log intensity, higher = more binding, comparable within an allelic series)			
CGGCCACC	8.7 upbm affinity estimate (log intensity, higher = more binding, comparable within an allelic series)	8.6 upbm affinity estimate (log intensity, higher = more binding, comparable within an allelic series)	8.63 upbm affinity estimate (log intensity, higher = more binding, comparable within an allelic series)	8.71 upbm affinity estimate (log intensity, higher = more binding, comparable within an allelic series)	8.67 upbm affinity estimate (log intensity, higher = more binding, comparable within an allelic series)	8.54 upbm affinity estimate (log intensity, higher = more binding, comparable within an allelic series)	8.75 upbm affinity estimate (log intensity, higher = more binding, comparable within an allelic series)	8.72 upbm affinity estimate (log intensity, higher = more binding, comparable within an allelic series)	8.67 upbm affinity estimate (log intensity, higher = more binding, comparable within an allelic series)	8.71 upbm affinity estimate (log intensity, higher = more binding, comparable within an allelic series)	8.66 upbm affinity estimate (log intensity, higher = more binding, comparable within an allelic series)	8.55 upbm affinity estimate (log intensity, higher = more binding, comparable within an allelic series)	8.64 upbm affinity estimate (log intensity, higher = more binding, comparable within an allelic series)			
CCGGGCGC	8.78 upbm affinity estimate (log intensity, higher = more binding, comparable within an allelic series)	8.67 upbm affinity estimate (log intensity, higher = more binding, comparable within an allelic series)	8.71 upbm affinity estimate (log intensity, higher = more binding, comparable within an allelic series)	8.75 upbm affinity estimate (log intensity, higher = more binding, comparable within an allelic series)	8.72 upbm affinity estimate (log intensity, higher = more binding, comparable within an allelic series)	8.66 upbm affinity estimate (log intensity, higher = more binding, comparable within an allelic series)	8.69 upbm affinity estimate (log intensity, higher = more binding, comparable within an allelic series)	8.73 upbm affinity estimate (log intensity, higher = more binding, comparable within an allelic series)	8.6 upbm affinity estimate (log intensity, higher = more binding, comparable within an allelic series)	8.69 upbm affinity estimate (log intensity, higher = more binding, comparable within an allelic series)	8.69 upbm affinity estimate (log intensity, higher = more binding, comparable within an allelic series)	8.66 upbm affinity estimate (log intensity, higher = more binding, comparable within an allelic series)	8.72 upbm affinity estimate (log intensity, higher = more binding, comparable within an allelic series)	9.66 upbm affinity estimate (log intensity, higher = more binding, comparable within an allelic series)		
CGATACCA	10.8 upbm affinity estimate (log intensity, higher = more binding, comparable within an allelic series)	10 upbm affinity estimate (log intensity, higher = more binding, comparable within an allelic series)	10.8 upbm affinity estimate (log intensity, higher = more binding, comparable within an allelic series)	9.44 upbm affinity estimate (log intensity, higher = more binding, comparable within an allelic series)	10.3 upbm affinity estimate (log intensity, higher = more binding, comparable within an allelic series)	10.7 upbm affinity estimate (log intensity, higher = more binding, comparable within an allelic series)	10.1 upbm affinity estimate (log intensity, higher = more binding, comparable within an allelic series)	11 upbm affinity estimate (log intensity, higher = more binding, comparable within an allelic series)	11.1 upbm affinity estimate (log intensity, higher = more binding, comparable within an allelic series)	10.8 upbm affinity estimate (log intensity, higher = more binding, comparable within an allelic series)	10.6 upbm affinity estimate (log intensity, higher = more binding, comparable within an allelic series)	10.8 upbm affinity estimate (log intensity, higher = more binding, comparable within an allelic series)	10.6 upbm affinity estimate (log intensity, higher = more binding, comparable within an allelic series)			
GCCAGTCC	9.04 upbm affinity estimate (log intensity, higher = more binding, comparable within an allelic series)	8.92 upbm affinity estimate (log intensity, higher = more binding, comparable within an allelic series)	8.9 upbm affinity estimate (log intensity, higher = more binding, comparable within an allelic series)	9.04 upbm affinity estimate (log intensity, higher = more binding, comparable within an allelic series)	8.92 upbm affinity estimate (log intensity, higher = more binding, comparable within an allelic series)	8.89 upbm affinity estimate (log intensity, higher = more binding, comparable within an allelic series)	9.03 upbm affinity estimate (log intensity, higher = more binding, comparable within an allelic series)	9 upbm affinity estimate (log intensity, higher = more binding, comparable within an allelic series)	9.12 upbm affinity estimate (log intensity, higher = more binding, comparable within an allelic series)	8.81 upbm affinity estimate (log intensity, higher = more binding, comparable within an allelic series)	8.95 upbm affinity estimate (log intensity, higher = more binding, comparable within an allelic series)	8.9 upbm affinity estimate (log intensity, higher = more binding, comparable within an allelic series)	8.85 upbm affinity estimate (log intensity, higher = more binding, comparable within an allelic series)			
CGGCCTTC	8.62 upbm affinity estimate (log intensity, higher = more binding, comparable within an allelic series)	8.87 upbm affinity estimate (log intensity, higher = more binding, comparable within an allelic series)	8.82 upbm affinity estimate (log intensity, higher = more binding, comparable within an allelic series)	9 upbm affinity estimate (log intensity, higher = more binding, comparable within an allelic series)	8.83 upbm affinity estimate (log intensity, higher = more binding, comparable within an allelic series)	8.77 upbm affinity estimate (log intensity, higher = more binding, comparable within an allelic series)	8.94 upbm affinity estimate (log intensity, higher = more binding, comparable within an allelic series)	8.84 upbm affinity estimate (log intensity, higher = more binding, comparable within an allelic series)	8.59 upbm affinity estimate (log intensity, higher = more binding, comparable within an allelic series)	8.81 upbm affinity estimate (log intensity, higher = more binding, comparable within an allelic series)	8.94 upbm affinity estimate (log intensity, higher = more binding, comparable within an allelic series)	8.77 upbm affinity estimate (log intensity, higher = more binding, comparable within an allelic series)	8.7 upbm affinity estimate (log intensity, higher = more binding, comparable within an allelic series)			
GGTGATAC	11.3 upbm affinity estimate (log intensity, higher = more binding, comparable within an allelic series)	10.3 upbm affinity estimate (log intensity, higher = more binding, comparable within an allelic series)	11.3 upbm affinity estimate (log intensity, higher = more binding, comparable within an allelic series)	9.52 upbm affinity estimate (log intensity, higher = more binding, comparable within an allelic series)	10.6 upbm affinity estimate (log intensity, higher = more binding, comparable within an allelic series)	11 upbm affinity estimate (log intensity, higher = more binding, comparable within an allelic series)	10.4 upbm affinity estimate (log intensity, higher = more binding, comparable within an allelic series)	11.3 upbm affinity estimate (log intensity, higher = more binding, comparable within an allelic series)	11.4 upbm affinity estimate (log intensity, higher = more binding, comparable within an allelic series)	11.3 upbm affinity estimate (log intensity, higher = more binding, comparable within an allelic series)	11 upbm affinity estimate (log intensity, higher = more binding, comparable within an allelic series)	11 upbm affinity estimate (log intensity, higher = more binding, comparable within an allelic series)	11 upbm affinity estimate (log intensity, higher = more binding, comparable within an allelic series)			
CCGCCAGC	9.01 upbm affinity estimate (log intensity, higher = more binding, comparable within an allelic series)	9.02 upbm affinity estimate (log intensity, higher = more binding, comparable within an allelic series)	9.07 upbm affinity estimate (log intensity, higher = more binding, comparable within an allelic series)	9.02 upbm affinity estimate (log intensity, higher = more binding, comparable within an allelic series)	9.06 upbm affinity estimate (log intensity, higher = more binding, comparable within an allelic series)	9.02 upbm affinity estimate (log intensity, higher = more binding, comparable within an allelic series)	9.03 upbm affinity estimate (log intensity, higher = more binding, comparable within an allelic series)	9.05 upbm affinity estimate (log intensity, higher = more binding, comparable within an allelic series)	9.1 upbm affinity estimate (log intensity, higher = more binding, comparable within an allelic series)	9.05 upbm affinity estimate (log intensity, higher = more binding, comparable within an allelic series)	9.06 upbm affinity estimate (log intensity, higher = more binding, comparable within an allelic series)	9.05 upbm affinity estimate (log intensity, higher = more binding, comparable within an allelic series)	9.03 upbm affinity estimate (log intensity, higher = more binding, comparable within an allelic series)			
CATGATCA	10.5 upbm affinity estimate (log intensity, higher = more binding, comparable within an allelic series)	9.91 upbm affinity estimate (log intensity, higher = more binding, comparable within an allelic series)	10.3 upbm affinity estimate (log intensity, higher = more binding, comparable within an allelic series)	9.68 upbm affinity estimate (log intensity, higher = more binding, comparable within an allelic series)	10.1 upbm affinity estimate (log intensity, higher = more binding, comparable within an allelic series)	10.4 upbm affinity estimate (log intensity, higher = more binding, comparable within an allelic series)	9.97 upbm affinity estimate (log intensity, higher = more binding, comparable within an allelic series)	10.4 upbm affinity estimate (log intensity, higher = more binding, comparable within an allelic series)	10.6 upbm affinity estimate (log intensity, higher = more binding, comparable within an allelic series)	10.3 upbm affinity estimate (log intensity, higher = more binding, comparable within an allelic series)	10.4 upbm affinity estimate (log intensity, higher = more binding, comparable within an allelic series)	10.3 upbm affinity estimate (log intensity, higher = more binding, comparable within an allelic series)	10.2 upbm affinity estimate (log intensity, higher = more binding, comparable within an allelic series)		8.19 upbm affinity estimate (log intensity, higher = more binding, comparable within an allelic series)	8.21 upbm affinity estimate (log intensity, higher = more binding, comparable within an allelic series)
